# About 79,000 compounds went through this panel and 15% of them were active in at least one assay; those are over-represented in the sample as a whole. A number with no mark means an inactive call. Active and inactive are the calls of the source. Rule as the data show it: active = growth inhibition above about 70%; inactive = the rest.
# How the values were obtained:
# [1] = NCI Yeast Anticancer Drug Screen. Data for the wt1 strain (AID 149);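 also: 0% = growth of vehicle-treated wt1 cultures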; details: S. cerevisiae wt1 strain (SPY 50644) growth inhibition, stronger effect = higher value
# How it was run: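 Readout: yeast growth inhibition, normalised to vehicle controls, in the wt1 strain exposed to test compounds.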
# [2] = NCI Yeast Anticancer Drug Screen. Data for the rad50EPP+ strain (AID 151);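 also: 0% = growth of vehicle-treated control cultures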; details: S. cerevisiae rad50 mutant strain, stronger effect = higher value
# How it was run: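 Yeast strain carrying rad50 alteration (rad50EPP+) exposed to compounds; growth inhibition measured relative to vehicle-treated controls.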
# [3] = NCI Yeast Anticancer Drug Screen. Data for the rad50 strain (AID 155);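 also: 0% = growth of vehicle-only cultures of the same strain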; details: S. cerevisiae rad50 strain growth inhibition, stronger effect = higher value
# How it was run: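 Compounds were tested on a yeast strain with an engineered DNA damage repair alteration; the reported value is growth inhibition normalised to vehicle treatment.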
# [4] = NCI Yeast Anticancer Drug Screen. Data for the rad14 strain (AID 159);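 also: 0% = growth of vehicle-treated control cultures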; details: S. cerevisiae rad14 strain growth inhibition, stronger effect = higher value
# How it was run: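 Compound-treated yeast with a defined DNA-repair lesion; growth inhibition normalised to vehicle-treated cultures.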
# [5] = NCI Yeast Anticancer Drug Screen. Data for the sgs1 mgt1 strain (AID 161);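 also: 0% = growth of cultures given vehicle only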; details: S. cerevisiae sgs1 mgt1 strain, stronger effect = higher value
# How it was run: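 Yeast cells carrying a defined DNA-repair defect were exposed to test compounds. Growth inhibition was measured relative to vehicle-treated controls.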
# [6] = NCI Yeast Anticancer Drug Screen. Data for the CLN2oe strain (AID 163);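 also: 0% = growth of vehicle-only control cultures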; details: S. cerevisiae CLN2oe strain, stronger effect = higher value
# How it was run: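 Yeast cells carrying a defined cell-cycle control alteration were exposed to test compounds. Growth inhibition was scored against vehicle-treated control cultures.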
# [7] = NCI Yeast Anticancer Drug Screen. Data for the cln2 rad14 strain (AID 165);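 also: 0% = growth equal to vehicle treated cultures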; details: S. cerevisiae cln2 rad14 strain, stronger effect = higher value
# How it was run: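 Yeast carrying cln2 and rad14 alterations (cell cycle control and DNA damage repair) were exposed to compounds. Growth inhibition was measured against vehicle-treated controls.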
# [8] = NCI Yeast Anticancer Drug Screen. Data for the bub3 strain (AID 167); details: S. cerevisiae bub3 mutant strain, stronger effect = higher value
# How it was run: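 Growth of a checkpoint-deficient yeast mutant is measured after compound exposure. Values represent inhibition relative to vehicle.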
# [9] = NCI Yeast Anticancer Drug Screen. Data for the wt2 strain (AID 169);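 also: 0% = growth of vehicle-treated yeast cultures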; details: S. cerevisiae wt2 strain growth inhibition, stronger effect = higher value
# How it was run: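 Yeast cells were exposed to test compounds, and growth inhibition was measured relative to vehicle-treated controls.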
# [10] = NCI Yeast Anticancer Drug Screen. Data for the mlh1 strain (AID 171);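 also: 0% = growth of vehicle-treated control cultures of the same strain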; details: S. cerevisiae mlh1 strain growth inhibition, stronger effect = higher value
# How it was run: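 Yeast carrying a defined genetic alteration in DNA damage repair or cell cycle control were exposed to test compounds. Growth inhibition was measured relative to vehicle-treated controls.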
# [11] = NCI Yeast Anticancer Drug Screen. Data for the sgs1 strain (AID 173);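 also: 0% = growth of vehicle-only control cultures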; details: S. cerevisiae sgs1 mutant, stronger effect = higher value
# How it was run: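 Yeast mutant strains carrying defined defects in DNA damage repair or cell cycle control were exposed to test compounds. Growth inhibition was scored against vehicle-treated controls.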
# [12] = NCI Yeast Anticancer Drug Screen. Data for the mlh1 rad18 strain (AID 175); details: S. cerevisiae mlh1 rad18 strain growth inhibition, stronger effect = higher value
# How it was run: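 Growth inhibition of the yeast strain was measured after compound exposure and expressed relative to vehicle-treated controls. The strain carries defined defects in DNA damage repair.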
# [13] = NCI Yeast Anticancer Drug Screen. Data for the mec2-1 strain (AID 157); details: S. cerevisiae mec2-1 strain, stronger effect = higher value
# How it was run: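 mec2-1 yeast strain, carrying an alteration in DNA damage repair or cell cycle control, was exposed to compounds; growth inhibition was measured relative to vehicle-treated controls.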
# [14] = NCI Yeast Anticancer Drug Screen. Data for the rad18 strain (AID 177); details: S. cerevisiae rad18 mutant growth inhibition, stronger effect = higher value
# How it was run: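 Yeast carrying a defined DNA damage repair alteration were exposed to compounds. Growth inhibition was expressed relative to vehicle-treated controls.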
# [15] = at 5.0 µM (retest, dose inferred, filed as 0.5)
# [16] = at 50.0 µM (retest, dose inferred, filed as 5.0)
compound,measurement,setting,value
O=Cn1c2ccccc2c2ccccc21,growth inhibition,[1]; at 1.2 µM,-16%
same,growth inhibition,[1]; at 3.7 µM,-14%
same,growth inhibition,[1]; at 11.0 µM,-8%
same,growth inhibition,[1]; at 33.0 µM,-7%
same,growth inhibition,[1]; at 100.0 µM,23%
same,growth inhibition,[2]; at 1.2 µM,-54%
same,growth inhibition,[2]; at 3.7 µM,-27%
same,growth inhibition,[2]; at 11.0 µM,0%
same,growth inhibition,[2]; at 33.0 µM,10%
same,growth inhibition,[2]; at 100.0 µM,91% (active)
same,growth inhibition,[3]; at 1.2 µM,-42%
same,growth inhibition,[3]; at 3.7 µM,-4%
same,growth inhibition,[3]; [15],63%
same,growth inhibition,[3]; at 11.0 µM,9%
same,growth inhibition,[3]; at 33.0 µM,-1%
same,growth inhibition,[3]; [16],90% (active)
same,growth inhibition,[3]; at 50.0 µM,64.2%
same,growth inhibition,[3]; at 100.0 µM,82% (active)
same,growth inhibition,[4]; at 1.2 µM,-32%
same,growth inhibition,[4]; at 3.7 µM,-20%
same,growth inhibition,[4]; at 11.0 µM,-19%
same,growth inhibition,[4]; at 33.0 µM,-20%
same,growth inhibition,[4]; at 100.0 µM,25%
same,growth inhibition,[5]; [15],-16%
same,growth inhibition,[5]; [16],46%
same,growth inhibition,[5]; at 50.0 µM,33.5%
same,growth inhibition,[6]; at 1.2 µM,-12%
same,growth inhibition,[6]; at 3.7 µM,-15%
same,growth inhibition,[6]; at 11.0 µM,1%
same,growth inhibition,[6]; at 33.0 µM,-21%
same,growth inhibition,[6]; at 100.0 µM,39%
same,growth inhibition,[7]; [15],59%
same,growth inhibition,[7]; [16],74% (active)
same,growth inhibition,[7]; at 50.0 µM,20.6%
same,growth inhibition,[8]; at 1.2 µM,-26%
same,growth inhibition,[8]; at 3.7 µM,-8%
same,growth inhibition,[8]; [15],42%
same,growth inhibition,[8]; at 11.0 µM,13%
same,growth inhibition,[8]; at 33.0 µM,-21%
same,growth inhibition,[8]; [16],66%
same,growth inhibition,[8]; at 50.0 µM,60.9%
same,growth inhibition,[8]; at 100.0 µM,60%
same,growth inhibition,[9]; at 1.2 µM,-12%
same,growth inhibition,[9]; at 3.7 µM,-21%
same,growth inhibition,[9]; at 11.0 µM,-7%
same,growth inhibition,[9]; at 33.0 µM,-18%
same,growth inhibition,[9]; at 100.0 µM,46%
same,growth inhibition,[10]; at 1.2 µM,-18%
same,growth inhibition,[10]; at 3.7 µM,-17%
same,growth inhibition,[10]; at 11.0 µM,4%
same,growth inhibition,[10]; at 33.0 µM,-2%
same,growth inhibition,[10]; at 100.0 µM,65%
same,growth inhibition,[11]; at 1.2 µM,-32%
same,growth inhibition,[11]; at 3.7 µM,-37%
same,growth inhibition,[11]; at 11.0 µM,-8%
same,growth inhibition,[11]; at 33.0 µM,-15%
same,growth inhibition,[11]; at 100.0 µM,57%
same,growth inhibition,[12]; [15],54%
same,growth inhibition,[12]; [16],97% (active)
same,growth inhibition,[12]; at 50.0 µM,70.8% (active)
O=C(Cc1ccccc1)c1ccc(O)cc1,growth inhibition,[1]; at 1.2 µM,-20%
same,growth inhibition,[1]; at 3.7 µM,-8%
same,growth inhibition,[1]; at 11.0 µM,5%
same,growth inhibition,[1]; at 33.0 µM,63%
same,growth inhibition,[1]; at 100.0 µM,87% (active)
same,growth inhibition,[2]; at 1.2 µM,11%
same,growth inhibition,[2]; at 3.7 µM,10%
same,growth inhibition,[2]; at 11.0 µM,-3%
same,growth inhibition,[2]; at 33.0 µM,40%
same,growth inhibition,[2]; at 100.0 µM,71% (active)
same,growth inhibition,[3]; at 1.2 µM,-15%
same,growth inhibition,[3]; at 3.7 µM,-21%
same,growth inhibition,[3]; [15],81% (active)
same,growth inhibition,[3]; at 11.0 µM,17%
same,growth inhibition,[3]; at 33.0 µM,74% (active)
same,growth inhibition,[3]; [16],99% (active)
same,growth inhibition,[3]; at 50.0 µM,83.5% (active)
same,growth inhibition,[3]; at 100.0 µM,85% (active)
same,growth inhibition,[13]; at 1.2 µM,-24%
same,growth inhibition,[13]; at 3.7 µM,-15%
same,growth inhibition,[13]; [15],78% (active)
same,growth inhibition,[13]; at 11.0 µM,20%
same,growth inhibition,[13]; at 33.0 µM,70% (active)
same,growth inhibition,[13]; [16],98% (active)
same,growth inhibition,[13]; at 50.0 µM,91.5% (active)
same,growth inhibition,[13]; at 100.0 µM,91% (active)
same,growth inhibition,[4]; at 1.2 µM,-13%
same,growth inhibition,[4]; at 3.7 µM,-25%
same,growth inhibition,[4]; at 11.0 µM,-5%
same,growth inhibition,[4]; at 33.0 µM,62%
same,growth inhibition,[4]; at 100.0 µM,89% (active)
same,growth inhibition,[5]; [15],1%
same,growth inhibition,[5]; [16],88% (active)
same,growth inhibition,[5]; at 50.0 µM,94.2% (active)
same,growth inhibition,[6]; at 1.2 µM,5%
same,growth inhibition,[6]; at 3.7 µM,15%
same,growth inhibition,[6]; at 11.0 µM,22%
same,growth inhibition,[6]; at 33.0 µM,53%
same,growth inhibition,[6]; at 100.0 µM,85% (active)
same,growth inhibition,[7]; [15],36%
same,growth inhibition,[7]; [16],90% (active)
same,growth inhibition,[7]; at 50.0 µM,62.6%
same,growth inhibition,[8]; at 1.2 µM,-11%
same,growth inhibition,[8]; at 3.7 µM,-14%
same,growth inhibition,[8]; [15],44%
same,growth inhibition,[8]; at 11.0 µM,24%
same,growth inhibition,[8]; at 33.0 µM,69%
same,growth inhibition,[8]; [16],97% (active)
same,growth inhibition,[8]; at 50.0 µM,92.7% (active)
same,growth inhibition,[8]; at 100.0 µM,89% (active)
same,growth inhibition,[9]; at 1.2 µM,-10%
same,growth inhibition,[9]; at 3.7 µM,-17%
same,growth inhibition,[9]; at 11.0 µM,-10%
same,growth inhibition,[9]; at 33.0 µM,58%
same,growth inhibition,[9]; at 100.0 µM,87% (active)
same,growth inhibition,[10]; at 1.2 µM,-13%
same,growth inhibition,[10]; at 3.7 µM,0%
same,growth inhibition,[10]; at 11.0 µM,23%
same,growth inhibition,[10]; at 33.0 µM,68%
same,growth inhibition,[10]; at 100.0 µM,89% (active)
same,growth inhibition,[12]; [15],56%
same,growth inhibition,[12]; [16],99% (active)
same,growth inhibition,[12]; at 50.0 µM,86.1% (active)
same,growth inhibition,[14]; at 1.2 µM,-34%
same,growth inhibition,[14]; at 3.7 µM,-41%
same,growth inhibition,[14]; at 11.0 µM,-11%
same,growth inhibition,[14]; at 33.0 µM,69%
same,growth inhibition,[14]; at 100.0 µM,89% (active)

# — PubChem BioAssay (NCI)
